Hits are enriched below; roughly 2.5% of the tested compounds scored in any of these assays.
PK Bst: alters activity of Bacillus stearothermophilus pyruvate kinase; purified pyruvate kinase, luminescence ATP production; ribose 5-phosphate activator present at AC10; Potency, µM; 51,000 compounds, 1.2% hits; AID 361; in the data active = potency below about 11 µM; inconclusive = mostly about 12 µM to 25 µM;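 the screen sought inhibitors and activators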;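 note: scaled between full activation by ribose 5 phosphate and full inhibition by luteolin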
FLuc inh: blocks Photinus pyralis firefly luciferase activity. 72,000 compounds, 2.2% hits. Potency, µM (doses to about 57.1 µM), for the others: top-dose activity change, negative = inhibition, usual class: inhibitors. AID 411. purified firefly luciferase, luminescence, 8 min. P08659; active = well fitted inhibition curve with a large enough effect; inconclusive = small, poorly fitted or top-dose-only effect; note: nearly all actives have a fitted effect of over 40% in size
Target sequence (P08659 whole entry, looked up): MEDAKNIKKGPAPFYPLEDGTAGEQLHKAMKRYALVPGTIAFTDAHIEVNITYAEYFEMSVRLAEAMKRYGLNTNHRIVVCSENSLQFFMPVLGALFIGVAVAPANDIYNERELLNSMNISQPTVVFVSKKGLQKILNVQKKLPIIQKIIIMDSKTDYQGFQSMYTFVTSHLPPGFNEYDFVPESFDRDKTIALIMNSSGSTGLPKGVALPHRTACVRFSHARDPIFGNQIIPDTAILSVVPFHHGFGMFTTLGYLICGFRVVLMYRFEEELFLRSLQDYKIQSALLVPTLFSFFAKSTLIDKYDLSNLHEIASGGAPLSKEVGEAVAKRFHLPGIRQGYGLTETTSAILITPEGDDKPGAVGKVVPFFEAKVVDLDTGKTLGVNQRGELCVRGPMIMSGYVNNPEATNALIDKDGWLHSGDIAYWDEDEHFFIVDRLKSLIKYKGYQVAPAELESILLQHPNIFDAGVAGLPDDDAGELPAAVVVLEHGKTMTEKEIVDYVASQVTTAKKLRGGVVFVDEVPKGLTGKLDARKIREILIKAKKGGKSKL
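Firefly luciferase (PKLight detection mix) with 10 uM ATP in pH 7.2 imidazole buffer (KCl, MgCl2, Tween 20, BSA). Compounds tested across a concentration series (qHTS). Luminescence read after 8 min at ambient temperature.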
* = called active by the depositor; i = inactive; ? = inconclusive; . = no result given; ! = not confirmed by another sample; [ ] = remark or other dose. Unless noted, % is set by controls: 0 for no effect and ±100 for the full control effect; potency is the fitted concentration of half-maximal effect.

SMILES | PK Bst | FLuc inh
OC(Cc1ccccc1)(Cc1ccccc1)c1ccccc1 | . | 1%[11.4 µM]
CCOc1ccc(C(=O)COC(=O)CC)cc1 | . | 16µM*
O=C(O)c1c(-c2c3ccc(=O)cc-3oc3cc(O)ccc23)cc2ccccc2c1-c1ccccc1 | . | 2%[11.4 µM]
N=C(N)c1ccc(/C=C\c2ccc(C(=N)N)cc2)cc1 | . | 2%[11.4 µM]
NCCC[C@@](N)(C(=O)O)C(F)F | . | -1%
COc1ccc(S(=O)(=O)N2CCCC(C(=O)Nc3ccc(OC)c(OC)c3)C2)cc1 (stereo not given) | >57 | 2%
O=C(CN1CCOCC1)Nc1ccc(-c2nc3ccccc3[nH]2)cc1 | i | 16µM*
NC(N)=N[C@H](CC(=O)O)c1ccccc1 | . | 1%[11.4 µM]
C=CCNc1oc(-c2ccc(OC)cc2)nc1C#N | . | -23%
O=S(=O)(/N=C(/Nc1cc(N2CCOCC2)ncn1)c1ccc(F)cc1)c1ccccc1 | >57 | 0%
CCN(CC)c1ccc2cc(C(=O)Nc3ccccn3)c(=O)oc2c1 | i | 1µM*
CCOC(=O)c1cnn(-c2cc(C)nc3c(-c4ccccc4)cnn23)c1N | >57 | 3%
Cc1ccc(-c2cc3nc(C)cc(NCc4ccco4)n3n2)cc1 | 6.5* | 7.9µM*
O=c1c2ccccc2nc2sc3ccccc3n12 | 6.8* | -14%
Nc1nc(Cl)cc(NCCO)n1 | . | 0%[11.4 µM]
C[C@]1(c2ccccc2)O[C@@H]2C[C@@H]3[C@@H]4CCC5=CC(=O)C=C[C@@]5(C)[C@]4(F)[C@H](O)C[C@]3(C)[C@@]2(C(=O)CO)O1 | . | 2%[11.4 µM]
COc1cc(-c2nnn(CC(=O)NC3CCS(=O)(=O)C3)n2)ccc1OCc1ccccc1 (stereo not given) | . | 13µM*
O=C1c2c(O)cc(O)cc2O[C@@H](c2ccc(O)c(O)c2)[C@H]1O | . | 4%
Oc1oc(-c2ccco2)nc1C=Nc1ccccc1 | i | 16µM*
CCOC(=O)C1CCN(C(=O)c2cc3cc4cc(OC)ccc4nc3o2)CC1 | i | -5%
O=c1c(-c2ccc(O)cc2)coc2cc(O)ccc12 | . | 10µM*!
CCN(CCO)C[C@H]1CCC[C@H]2CCCC[C@@H]21 | . | 1%[11.4 µM]
COc1ccc(-c2nc(-c3cccc(C)c3)no2)cc1OC | >57 | -12%
O=C(Nc1scc(-c2ccccc2)c1C(=O)O)c1ccco1 | . | -9%
COC(=O)C1C(=O)c2c([nH]c(C(=O)OCC3CCCO3)c2C)CC1C (stereo not given) | . | 7.9µM*
SMILES | PK Bst | FLuc inh
O=S(O)O.O=S(O)O.[Co].[NH2-].[NH2-].[NH2-].[NH2-] | . | 3%[11.4 µM]
CCOC(=O)Cc1csc(NC(=O)c2ccc(Br)s2)n1 | . | -5%
O=C(c1cc2c(s1)-c1ccccc1OC2)N1CCCC1 | . | 13µM*
Cc1ccc2c(c1)-c1cc(C)nn1C(c1sccc1C)N2 (stereo not given) | 11* | ?
CC(C)(C)C(=O)[C@H]([C@@H](c1ccccc1)N1CCOCC1)N1CCOCC1 | . | 2%[11.4 µM]
COc1cc(OC)cc(-c2nnc(Nc3nc4c(F)cccc4s3)o2)c1 | >57 | 0%
CCn1c(COc2ccccc2C)nnc1SCC(=O)O | >57 | 2%
COc1ccc(-c2nnc(Nc3nc4c(OC)cccc4s3)o2)c(OC)c1 | >57 | 13µM*
Cc1cccc(OCC(=O)Nc2ccc3c(c2)OCCO3)c1 | i | 13µM*
CCOc1ccc(C(=O)Nc2nnn(CC)n2)cc1 | . | 25µM*
N[C@@](CCc1ccccc1)(C(=O)O)c1ccccc1 | . | 2%[11.4 µM]
COc1ccccc1C(=O)Nc1cccc(N(C)S(C)(=O)=O)c1 | >57 | -22%
CC(C)=CCNc1ncnc2nc[nH]c12 | . | 2%[11.4 µM]
O=C(O)CCCC(=O)Nc1cccc(-c2nc3ccccc3[nH]2)c1 | . | 20µM*
CCN(CC(=O)Nc1ccc2c(c1)OCCO2)CC(=O)Nc1cc(C)on1 | >57 | 1%
NCCC1([N+](=O)[O-])CCNCC1 | . | 3%[11.4 µM]
O=C(Oc1ccc(-c2cnc3ccccc3n2)cc1)c1ccco1 | . | 5µM*
CCOc1ccc2nc(N3CCCC(C(=O)NCCCN4CCOCC4)C3)sc2c1 (stereo not given) | . | 25µM*
C=CC[C@@H]1C=C[C@@H](O/N=C\[C@@H](NS(=O)(=O)c2ccc(C)cc2)[C@H](C)/C=C\CC(=O)OC)[C@@H](CO)O1 | . | 0%[11.4 µM]
C=C1C=C(Br)C2(OCCCO2)[C@H]2OC12 (stereo not given in full) | . | 2%[11.4 µM]
[Cu].[O-]/N=C1/C(=[OH+])Nc2ccccc21.[O-]Nc1c(O)[nH]c2ccccc12 | . | -1%[11.4 µM]
Nc1c(C(=O)OCC2CCCO2)c2nc3ccccc3nc2n1C1CCCCC1 (stereo not given) | 8.9* | -2%
N#Cc1c(/N=C/c2ccco2)sc2c1CCCCC2 | 0.52* | 0.79µM*
O[C@@H](c1cc([C@@]23C[C@H]4CC[C@@H]2C[C@H](C4)C3)nc2c(Cl)cc(Cl)cc12)[C@@H]1CCCCN1 | . | 4%[11.4 µM]
N#C/C(=N\O)c1nc(-c2ccccc2)cs1 | >26 | -2%[25.5 µM]
SMILES | PK Bst | FLuc inh
CCCC(=O)Nc1ccc(NC(=O)c2ccccc2OC)cn1 | >57 | -2%
Cc1nc2cc(-c3ccccc3)ccc2o1 | . | 16µM*
O=S(=O)(Nc1ccc(-c2cn3ccsc3n2)cc1)c1ccc2c(c1)OCCO2 | >57 | -8%
CC1(C)N=C(N)N=C(N)N1c1cccc(CSc2ccccc2)c1 | . | 1%[11.4 µM]
CCN(CC)c1ccc2cc(-c3nnc(-c4ccncc4)o3)c(=O)oc2c1 | >26 | -2%[25.5 µM]
CCNc1ncc2nc(C)c(=O)n(CCc3ccccc3)c2n1 | . | 1%[11.4 µM]
COC(=O)c1sc2ccccc2c1C(=O)OC | >57 | 2%
CN(C(=O)c1ccc2c(c1)OCO2)C1(C(=O)NC2CCCC2)CCCCC1 | ? | -1%
COc1cccc(-c2cc(C(=O)Nc3cc(C)on3)no2)c1 | >57 | -4%
CC(C)(C)N1C(=O)[C@H]2[C@H]3[C@H](O)[C@H](O)C/C(=N/NC(=O)OCc4ccccc4)[C@@H]3CC[C@@H]2C1=O | . | 0%[11.4 µM]
CO[C@@H]1/C=C\CC(=O)N2CCC[C@@H]2C(=O)OC[C@H](C)C(=O)OC[C@H]1C | . | -1%[11.4 µM]
CCn1nnc(NC(=O)c2ccc(-c3ccc(Cl)cc3)o2)n1 | 6.5* | -18%
CCOC(=O)CNc1ncnc2nc[nH]c12 | . | 10µM*
O=C1[C@H]2[C@H]3[C@H](O)[C@H](O)C/C(=N/OC[C@@H](O)COCc4ccco4)[C@@H]3CC[C@@H]2C(=O)N1c1cccc(Oc2ccccc2)c1 | . | 0%[11.4 µM]
Cn1c(C(=O)Nc2ccc3c(c2)OCO3)cc2sccc21 | 6.4* | 7.9µM*
COc1ccc(OC(C)C(=O)N2CCc3ccccc3C2)cc1 (stereo not given) | i | 1%
O=C(O)c1cc(-c2ccc3c(c2)OCO3)nc2ccccc12 | >11 | -27%
O=S(=O)(Nc1cccnc1)c1cccc2cccnc12 | . | -1%
O=C(OCC(=O)c1cccs1)c1ccccc1 | . | 13µM*
Cc1noc(C)c1-c1ccc2ncnc(Nc3ccc(F)cc3)c2c1 | . | 1%[2.29 µM]
COCC(=O)/C=C1\Sc2ccccc2N1C | >57 | -1%
COc1ccc(-n2nc3cc(C)c(N)c(Br)c3n2)cc1 | 3.4* | 4µM*
O=C(N/N=C1/C[C@@H](O)[C@@H](O)[C@@H]2[C@H]3C(=O)N(c4ccc(F)cc4F)C(=O)[C@@H]3CC[C@@H]12)OCc1ccccc1 | . | 3%[11.4 µM]
Cc1cnc(NC(=O)COc2ccccc2Cl)s1 | 1.4* | 1.3µM*
CCCc1cc(C(=O)Nc2cccc(C(C)=O)c2)no1 | . | -14%
O=C(Oc1ccc2c(c1)OCO2)c1ccc(F)cc1Cl | . | 13µM*
O=C(COC(=O)c1ccc[nH]c1=O)c1ccc(Cl)s1 | >57 | -17%
O=C(COc1ccccc1Cl)N1CCN(c2ncccn2)CC1 | >57 | 0%
